In experiment [1] the test system is Plasmodium falciparum Sir2 (PF13_0152, Sir2A). Description: Plasmodium falciparum Sir2A binding compounds – biochemical, small-molecule microarray, 635 nm fluorescence, primary screen (AID 1098).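 Further: score merges spot fluorescence intensity with its signal-to-noise ratio.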 The note with it: fluorescence 635 nm, higher = more signal.
Experiment [2] can be described thus: probe aDKK1 binding to arrayed compounds – biochemical, biotinylated probe, 635/667 nm fluorescence, primary screen (AID 1099).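 Further: score merges 667nm spot fluorescence with signal to noise across triplicate slides.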 Particulars: small-molecule microarray, higher = more signal.
The nature of experiment [3]: probe aCHRDL2 binding to arrayed compounds – biochemical, biotinylated probe, 635/667 nm fluorescence, primary screen (AID 1100). The note with it: small-molecule microarray, higher = more signal.
Experiment [4] can be described thus: change in splice reporter luminescence, either direction, cell-based, HEK293, spliceosome inhibition project, primary screen (AID 1101).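 Further: HEK293 cells carrying a splicing-competent luciferase reporter gene; test concentration not given here.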 The note with it: HEK293 splicing luciferase reporter, 24 h, higher = more signal, called active from +8 up or from −8 down.
In experiment [5] the target is Fibroblast growth factor 10 (Homo sapiens) (UniProt O15520). Nature of the experiment: compounds binding fibroblast growth factor 10 – biochemical, small-molecule microarray, 635 nm fluorescence, primary screen (AID 1102). Particulars: FGF10 binding, fluorescence 635 nm, higher = more signal.
For experiment [6], the system named is glycogen synthase kinase-3 (GSK3A per assay name; protocol says GSK3B). Nature of the experiment: compounds binding glycogen synthase kinase-3 – biochemical, small-molecule microarray, 635 nm fluorescence, GSK3A, primary screen (AID 1103). Further: the record names both GSK3A and GSK3B. Particulars: fluorescence 635 nm, higher = more signal.
Experiment [7] deals with Epidermal growth factor receptor (Homo sapiens) (UniProt P00533). Nature of the experiment: compounds binding epidermal growth factor receptor – biochemical, small-molecule microarray, 635 nm fluorescence, primary screen (AID 1104).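 Further: score merges 667 nm emission intensity with spot signal to noise over triplicate slides.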 The note with it: EGFR binding, higher = more signal.
Experiment [8] addresses Follistatin-related protein 3 (Homo sapiens) (UniProt O95633). Nature of the experiment: compounds binding follistatin-related protein 3 – biochemical, small-molecule microarray, 635 nm fluorescence, primary screen (AID 1105).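 Further: score merges emission near 667 nm and signal to noise per printed spot across three slides.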 Particulars: FSTL3 binding, higher = more signal.
Experiment [9] concerns the target Dickkopf-related protein 1 (Homo sapiens) (UniProt O94907). Nature of the experiment: small molecules binding DKK1 protein – biochemical, small-molecule microarray, 635 nm fluorescence scan, primary screen (AID 1106).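 Further: score merges emission near 667 nm with signal to noise over three replicate slides.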 The note with it: higher = more signal.
For experiment [10], the system named is Inhibin beta A chain (activin A). Description: small molecules binding activin A – biochemical, small-molecule microarray, 635 nm fluorescence scan, primary screen (AID 1107).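 Further: mouse activin A protein probed at 4.33 µg/mL on printed slides; score merges bound-protein fluorescence near 667 nm with spot signal-to-noise.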 The note with it: INHBA, higher = more signal.
In experiment [11] the test system is Human papillomavirus type 1a protein E7 (residues 44-93). Nature of the experiment: small molecules binding HPV E7 44-93 – biochemical, small-molecule microarray, residues 44-93, 635 nm fluorescence, primary screen (AID 1108).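 Further: E7 fragment applied at 1 µg/mL in TBST for 1 h at 4 C; score combines spot fluorescence with its signal to noise ratio.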 The note with it: fluorescence 635 nm, higher = more signal.
Experiment [12] can be described thus: hepatitis C replication reporter changes, two-sided – Huh7 cells, luciferase reporter, HCV replication inhibitor project, primary screen (AID 1109).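 Further: huh7 hepatoma cells harbouring a luciferase neomycin HCV replicon reporter; luciferase luminescence as measure of HCV replicon replication; test concentration not given here.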 Particulars: Huh7 HCV replicon luciferase reporter, 48 h; higher = more signal.
Experiment [13] deals with Left-right determination factor 2 (Homo sapiens) (UniProt O00292). Description: small molecules binding LEFTY2 protein – biochemical, small-molecule microarray, 635 nm fluorescence scan, primary screen (AID 1110). The note with it: higher = more signal.
The target of experiment [14] is Calmodulin-1 (Homo sapiens) (UniProt P0DP23). Description: small molecules binding calmodulin-1 with EGTA – biochemical, small-molecule microarray, Cy5-labelled CALM1, profiling panel (AID 1111).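 Further: labelled calmodulin applied in Tris saline Tween buffer holding calcium plus EGTA and DTT.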 The note with it: Cy5-CALM1 binding fluorescence, higher = more signal.
Experiment [15] has the same target. Description: small molecules binding Ca-loaded calmodulin-1 – biochemical, small-molecule microarray, Cy5-labelled CALM1, plus calcium, artefact control for SMM control-protein annotation, profiling panel (AID 1112).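 Further: score merges spot fluorescence with signal to noise from triplicate slides.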 The note with it: Cy5-CALM1 binding fluorescence, higher = more signal.
Experiment [16] in a line: probe aWnt5a binding to arrayed compounds – biochemical, biotinylated probe, 635/667 nm fluorescence, primary screen (AID 1113).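 Further: score merges 667 nm fluorescence intensity with signal-to-noise per printed feature.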 Particulars: small-molecule microarray, higher = more signal.
The nature of experiment [17]: probe aShh binding to arrayed compounds – biochemical, biotinylated probe, 635/667 nm fluorescence, primary screen (AID 1114).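 Further: probe is biotin-labelled aShh protein from a stem cell growth factor screen; measures binding of labelled protein to compounds printed on the slide; score merges feature fluorescence at 667 nm with signal-to-noise.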 The note with it: small-molecule microarray, higher = more signal.
Experiment [18] is described as follows: probe aNog binding to arrayed compounds – biochemical, biotinylated probe, 635/667 nm fluorescence, primary screen (AID 1115).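 Further: probe is biotinylated aNog protein used at 0.15 µg/mL for 1 h at 4 C; z-score combines 667 nm fluorescence of each spot with its signal to noise.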 The note with it: small-molecule microarray, higher = more signal.
In experiment [19] the target is Torsin-1A-interacting protein 1 (Homo sapiens) (UniProt Q5JTV8). Nature of the experiment: compound microarray binding of lysate hLAP1 – cell lysate, small-molecule microarray, COS7 lysate, 635/667 nm fluorescence, primary screen (AID 1116). Particulars: 635 nm fluorescence, higher = more signal.
For experiment [20], the target named is Alpha-bungarotoxin (Bungarus multicinctus) (UniProt P60615). Description: compounds binding labelled alpha-BTX control protein – biochemical, small-molecule microarray, Alexa647 label, 635/667 nm fluorescence, artefact control for SMM control protein annotation, profiling panel (AID 1117). The note with it: alpha-BTX-A647 binding fluorescence, higher = more signal.

The source made the active and inactive calls.

Here are results for six compounds from PubChem BioAssay.

Alpha-bungarotoxin (Bungarus multicinctus), sequence (P60615 whole entry, looked up): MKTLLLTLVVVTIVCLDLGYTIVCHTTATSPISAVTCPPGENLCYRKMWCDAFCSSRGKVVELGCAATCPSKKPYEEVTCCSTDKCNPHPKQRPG
Left-right determination factor 2 (Homo sapiens), sequence (O00292 whole entry, looked up): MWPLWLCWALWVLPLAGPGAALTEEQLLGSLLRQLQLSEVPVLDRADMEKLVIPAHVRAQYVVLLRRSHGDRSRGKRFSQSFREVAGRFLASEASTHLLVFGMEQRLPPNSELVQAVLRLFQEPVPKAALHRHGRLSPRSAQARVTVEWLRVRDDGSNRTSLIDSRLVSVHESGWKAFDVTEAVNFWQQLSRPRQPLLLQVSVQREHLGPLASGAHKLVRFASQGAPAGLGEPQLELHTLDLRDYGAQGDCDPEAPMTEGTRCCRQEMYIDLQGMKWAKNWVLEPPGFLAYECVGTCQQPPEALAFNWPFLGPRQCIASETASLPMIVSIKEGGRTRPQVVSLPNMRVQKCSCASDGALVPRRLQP
Epidermal growth factor receptor (Homo sapiens), sequence (P00533 whole entry, looked up): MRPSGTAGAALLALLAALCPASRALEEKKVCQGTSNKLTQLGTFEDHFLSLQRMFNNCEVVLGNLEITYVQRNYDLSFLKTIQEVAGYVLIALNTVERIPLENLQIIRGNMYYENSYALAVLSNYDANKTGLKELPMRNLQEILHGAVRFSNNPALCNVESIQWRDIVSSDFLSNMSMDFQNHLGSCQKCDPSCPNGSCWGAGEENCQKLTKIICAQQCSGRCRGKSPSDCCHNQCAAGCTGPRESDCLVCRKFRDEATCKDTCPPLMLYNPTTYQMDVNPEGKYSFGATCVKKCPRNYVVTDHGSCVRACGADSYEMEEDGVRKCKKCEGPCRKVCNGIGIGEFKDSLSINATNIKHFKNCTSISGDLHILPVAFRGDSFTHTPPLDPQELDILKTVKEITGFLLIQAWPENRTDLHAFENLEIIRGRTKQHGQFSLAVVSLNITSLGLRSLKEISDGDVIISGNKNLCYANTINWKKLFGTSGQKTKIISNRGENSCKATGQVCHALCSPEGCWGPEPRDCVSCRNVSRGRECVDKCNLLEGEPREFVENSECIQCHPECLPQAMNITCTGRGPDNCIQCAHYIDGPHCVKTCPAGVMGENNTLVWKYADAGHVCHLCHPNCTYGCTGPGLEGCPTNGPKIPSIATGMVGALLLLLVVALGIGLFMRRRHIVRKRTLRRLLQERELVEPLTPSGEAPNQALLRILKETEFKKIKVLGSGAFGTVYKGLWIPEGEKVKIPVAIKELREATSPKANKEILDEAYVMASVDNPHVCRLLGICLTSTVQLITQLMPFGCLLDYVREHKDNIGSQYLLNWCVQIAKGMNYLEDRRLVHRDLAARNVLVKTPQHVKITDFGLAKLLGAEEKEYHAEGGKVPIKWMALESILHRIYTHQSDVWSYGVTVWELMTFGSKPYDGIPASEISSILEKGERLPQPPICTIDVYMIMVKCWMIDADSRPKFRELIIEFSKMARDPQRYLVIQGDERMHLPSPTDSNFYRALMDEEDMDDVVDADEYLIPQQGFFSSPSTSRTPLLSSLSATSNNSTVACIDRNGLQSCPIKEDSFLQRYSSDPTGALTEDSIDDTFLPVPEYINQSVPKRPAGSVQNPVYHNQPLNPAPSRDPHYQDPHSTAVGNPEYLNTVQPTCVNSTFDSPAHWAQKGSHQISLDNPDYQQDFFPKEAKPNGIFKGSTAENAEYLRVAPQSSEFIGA
Torsin-1A-interacting protein 1 (Homo sapiens), sequence (Q5JTV8 whole entry, looked up): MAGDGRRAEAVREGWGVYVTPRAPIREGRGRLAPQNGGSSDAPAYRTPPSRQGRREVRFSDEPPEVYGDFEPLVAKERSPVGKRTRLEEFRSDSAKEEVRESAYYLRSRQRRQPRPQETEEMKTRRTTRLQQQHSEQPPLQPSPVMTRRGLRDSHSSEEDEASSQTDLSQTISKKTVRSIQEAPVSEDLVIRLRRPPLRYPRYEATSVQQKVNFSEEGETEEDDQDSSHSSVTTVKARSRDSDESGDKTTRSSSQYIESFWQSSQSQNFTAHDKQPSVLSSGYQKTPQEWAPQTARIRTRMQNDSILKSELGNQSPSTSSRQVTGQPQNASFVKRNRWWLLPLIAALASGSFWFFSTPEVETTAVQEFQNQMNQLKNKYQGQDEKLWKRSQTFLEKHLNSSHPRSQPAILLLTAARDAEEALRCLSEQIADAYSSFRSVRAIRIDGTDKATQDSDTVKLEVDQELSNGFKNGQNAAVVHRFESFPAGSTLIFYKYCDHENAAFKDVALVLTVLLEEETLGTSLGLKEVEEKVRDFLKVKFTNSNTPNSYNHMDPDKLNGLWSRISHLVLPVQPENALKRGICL
Fibroblast growth factor 10 (Homo sapiens), sequence (O15520 whole entry, looked up): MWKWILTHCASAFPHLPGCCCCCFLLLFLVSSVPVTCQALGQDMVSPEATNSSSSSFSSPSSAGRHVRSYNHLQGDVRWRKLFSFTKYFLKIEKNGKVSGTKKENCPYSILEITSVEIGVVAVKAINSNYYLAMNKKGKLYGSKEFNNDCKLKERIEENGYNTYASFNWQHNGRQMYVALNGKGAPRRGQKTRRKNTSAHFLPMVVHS
Follistatin-related protein 3 (Homo sapiens), sequence (O95633 whole entry, looked up): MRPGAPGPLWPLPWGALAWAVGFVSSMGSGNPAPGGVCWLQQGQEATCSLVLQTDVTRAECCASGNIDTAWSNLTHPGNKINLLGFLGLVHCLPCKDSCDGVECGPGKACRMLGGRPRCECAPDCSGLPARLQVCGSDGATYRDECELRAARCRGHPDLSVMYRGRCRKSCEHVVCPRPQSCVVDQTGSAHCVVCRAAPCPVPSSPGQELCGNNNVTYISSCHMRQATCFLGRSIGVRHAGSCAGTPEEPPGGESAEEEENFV
Dickkopf-related protein 1 (Homo sapiens), sequence (O94907 whole entry, looked up): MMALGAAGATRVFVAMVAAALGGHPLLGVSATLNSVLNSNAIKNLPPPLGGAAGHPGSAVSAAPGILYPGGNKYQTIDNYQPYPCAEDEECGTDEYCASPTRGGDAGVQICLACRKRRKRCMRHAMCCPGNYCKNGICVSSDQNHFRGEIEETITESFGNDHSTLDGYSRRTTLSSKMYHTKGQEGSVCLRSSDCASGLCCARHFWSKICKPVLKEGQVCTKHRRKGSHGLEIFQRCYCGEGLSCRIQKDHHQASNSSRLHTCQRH

Regarding `COC(=O)[C@@]1(Cc2ccc(OC)cc2)[C@H]2c3cc(C(=O)N(C)C)n(CCN4CNCC4=O)c3C[C@H]2CN1C(=O)c1ccccc1`, the composite z-score in [1] is 0.44; in [2] it was -0.218; in [3] it was 0.7; in experiment [5] it was -0.33; in experiment [6], -0.638; in experiment [7], 0.259. Further, the composite z-score is -0.153 in [8]; -0.812 in experiment [9]; 0.712 in [10]; -0.662 in experiment [11]; 0.149 in experiment [13]; 0.866 in experiment [14]. The composite z-score is 0.701 in experiment [15]; 0.164 in experiment [16]; -0.0793 in [17]; -0.505 in experiment [18]; 0.528 in experiment [19]; -0.124 in experiment [20]. Besides, the z-score in [4] was 2.02 (inactive); in [12], -0.422.

Regarding `C=C(C)C1C(=C)CN([C@H](CO)c2ccccc2)C1=O` (stereo not given in full), the composite z-score in [1] is 1.35; in experiment [2] it was -0.172; in experiment [3], 0.22; in experiment [5] it was -0.0267; in experiment [6], -0.599; in experiment [7], -0.476. Also, the composite z-score in [8] is -0.0684; in [9], -0.153; in experiment [10], 1.36; in experiment [11] it was 0.317; in [13], -0.065; in [14], -0.911. The composite z-score in experiment [15] was -0.968; in [16], -0.0459; in experiment [17] it was -0.154; in experiment [18], -0.229; in experiment [19], -0.486; in experiment [20] it was -0.605. Further, the figures for the z-score in [4] and in experiment [12] were -0.622 (inactive) and -0.25, respectively.

For `O=C(NCC(F)(F)F)[C@@H]1c2ccccc2C(=O)N(C2CCCCC2)[C@H]1c1ccc(CO)cc1`, the composite z-score in [1] is 1.56; in experiment [2], 0.121; in [3], 0.528; in [5] it was 0.0573; in experiment [6] it was -0.0294; in experiment [7], -0.759. Moreover, the composite z-score was 0.177 in experiment [8]; -0.783 in experiment [9]; -0.0906 in experiment [10]; 0.268 in [11]; -0.382 in experiment [13]; 0.218 in experiment [14]. The composite z-score is -0.403 in [15]; -0.172 in experiment [16]; -0.138 in experiment [17]; -0.342 in experiment [18]; -0.257 in experiment [19]; 1.43 in experiment [20]. The results for the z-score in [4] and in [12] were 0.283 (inactive) and -1.7, respectively.

Take `[N-]=[N+]=Nc1ccccc1C[C@]1(C(N)=O)N=C(c2ccc(OCCCO)cc2)O[C@H]1c1ccccc1`: the composite z-score was 1.13 in experiment [1]; 0.0609 in experiment [2]; 0.875 in [3]; 0.181 in [5]; 0.532 in [6]; -1.44 in experiment [7]. Further, the composite z-score in experiment [8] is -0.255; in experiment [9], -0.748; in experiment [10], 0.511; in [11] it was 1.43; in [13] it was -0.932; in experiment [14], 1.59. For the same compound, the composite z-score is 0.0189 in [15]; -0.0721 in [16]; 0.0723 in experiment [17]; -0.235 in experiment [18]; 2.05 in experiment [19]; 1.03 in experiment [20]. For the same compound, the z-score in experiment [4] is 0.297 (inactive); in experiment [12], -0.947.

As to `NC(=O)[C@@H]1[C@H]2C(=O)O[C@H](c3ccccc3)[C@H](c3ccccc3)N2[C@H](c2ccc(O)cc2)[C@@]12C(=O)Nc1ccc(C#CC3(O)CCCCCC3)cc12`, the composite z-score in experiment [1] was 0.61; in [2], -0.127; in [3], 0.523; in experiment [5] it was -0.177; in [6], -1.05; in experiment [7] it was -0.497. Also, the composite z-score was -0.846 in experiment [8]; -0.193 in experiment [9]; -0.257 in [10]; 0.124 in experiment [11]; -0.0941 in [13]; -0.363 in [14]. The composite z-score in [15] was 0.555; in experiment [16], -0.202; in [17], 0.0684; in [18], 0.179; in [19], 1.59; in experiment [20], -0.115. Besides, the z-score in [4] is 0.0171 (inactive); in experiment [12], -0.293.

As to `C=CCNC(=O)[C@H]1[C@@H]2C(=O)O[C@@H](c3ccccc3)[C@@H](c3ccccc3)N2[C@@H](c2ccc(O)cc2)[C@]12C(=O)N(C(=O)OCCOC)c1ccc(C#CCNC(N)=O)cc12`, the composite z-score amounted to 0.867 in experiment [1]; 0.297 in experiment [2]; 0.537 in experiment [3]; 0.855 in experiment [5]; 1.11 in experiment [6]; 0.157 in [7]. The composite z-score in experiment [8] was 0.999; in [9], 0.936; in [10], 0.969; in experiment [11] it was 0.863; in experiment [13] it was 1.01; in experiment [14], -0.0456. Besides, the composite z-score in [15] is 0.143; in [16], 0.0077; in experiment [17], -0.0769; in [18] it was 0.0989; in experiment [19], 0.585; in [20] it was 1.07. Besides, the z-score is 0.481 (inactive) in experiment [4] and -0.767 in [12].
